Screening data deposited in PubChem by several laboratories.
D1 mod – D1 CRE-luciferase signal change, two-sided – cell-based, HEK293 D1, dopamine EC30, D1 allosteric modulator project, primary screen; actives 5.9% (n = 58,000); D(1A) dopamine receptor (Homo sapiens), P21728; B-score at 10 µM; dopamine EC30 potentiation; actives deviate in either direction;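 active = luminescence count or its row- and column-corrected plate score outside the 99.7% band of the plate's sample wells, on either side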
DAT uptake mod – changed hDAT dopamine uptake under cocaine IC80, either direction, primary screen, cocaine antagonist project, cell-based, LLC-PK1 hDAT, [14C]-dopamine uptake, MLSMR. B-score at 10 µM. actives 1.3% (n = 110,000). Sodium-dependent dopamine transporter (Homo sapiens), Q01959. LLC-PK1 hDAT cells, [14C]-dopamine uptake with cocaine IC80; actives deviate in either direction;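 active = Z score or B-score, a plate-position-corrected score, falls beyond the plate's 99.7% confidence bounds, in either direction; inactive = both scores lie inside the 99.7% bounds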
Target sequence (Q01959 whole entry, looked up): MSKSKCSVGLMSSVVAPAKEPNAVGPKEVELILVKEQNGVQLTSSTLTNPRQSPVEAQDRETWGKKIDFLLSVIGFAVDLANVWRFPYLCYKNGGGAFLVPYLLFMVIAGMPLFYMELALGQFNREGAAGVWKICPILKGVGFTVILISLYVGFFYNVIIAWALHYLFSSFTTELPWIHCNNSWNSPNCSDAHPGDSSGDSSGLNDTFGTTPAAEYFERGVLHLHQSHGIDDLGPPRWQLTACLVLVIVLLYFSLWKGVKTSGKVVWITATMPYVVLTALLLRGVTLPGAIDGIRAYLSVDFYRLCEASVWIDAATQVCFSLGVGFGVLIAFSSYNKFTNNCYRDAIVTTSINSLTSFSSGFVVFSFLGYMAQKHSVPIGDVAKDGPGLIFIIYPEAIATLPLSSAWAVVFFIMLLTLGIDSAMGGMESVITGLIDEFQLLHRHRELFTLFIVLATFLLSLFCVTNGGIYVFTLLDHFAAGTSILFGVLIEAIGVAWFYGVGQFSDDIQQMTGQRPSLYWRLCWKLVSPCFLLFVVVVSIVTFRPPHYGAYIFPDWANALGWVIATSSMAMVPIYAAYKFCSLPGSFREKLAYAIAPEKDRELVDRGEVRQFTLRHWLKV
CYP2C9 act – human CYP2C9 activators, primary screen, biochemical, luminescence; recombinant CYP2C9, luciferin-H conversion; active compounds read high; factor 1 = untreated enzyme, 0 = blocked; activation factor at 5 µM; actives 1.4% (n = 96,000); AID 1024, 2008;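 active = activation factor of 2 or more for CYP2C9 at a 5 µM dose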
CYP2C19 inhib – blockers of cytochrome P450 2C19 activity – biochemical, luminescence, ADME assay, primary screen. P33261. CYP2C19 Supersomes, luciferin-H EGE luminescence, 30 min. inhibition, % at 5 µM. actives 21% (n = 96,000). AID 778, 2007;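 active = CYP2C19 inhibition above a set limit at 5 µM in the primary screen, cut at about 50% in these data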
CYP2C19 act – human CYP2C19 activators, primary screen, biochemical, luminescence. recombinant CYP2C19, luciferin-H EGE luminescence; active compounds read high; 0 = fully inhibited enzyme, 1 = untreated enzyme. activation factor at 5 µM. 96,000 tested, under 10 active. AID 1025, 2008;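 active = activation factor of at least 2 at 5 µM in the primary screen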
CYP2C9 inhib – blockers of cytochrome P450 2C9 activity – biochemical, luminescence, ADME assay, primary screen | P11712 | CYP2C9 Supersomes, luciferin-H conversion | inhibition, % at 5 µM | actives 20% (n = 96,000) | AID 777, 2007;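 active = blocking of liver enzyme CYP2C9 beyond about 50% at 5 µM, limit read from the data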
D1 PAM confirm – D1 receptor positive allosteric modulators, retest, confirmation, cell-based, HEK293 D1, CRE-luciferase, duplicate; shares compounds with D1 mod; dopamine EC30 potentiation; active compounds read high; luminescence at 10 µM; actives 88% (n = 2,200); AID 642, 2007;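 active = luminescence in either of two replicates above the same-plate mean plus 3 SD of the low-dose dopamine control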
D1 no dopamine – D1 receptor agonism without dopamine, confirmation, mechanism study for D1 allosteric modulator project, cell-based, HEK293 D1, CRE-luciferase, secondary assay 1. shares compounds with D1 mod. luminescence, no dopamine; active compounds read high. actives 0.8% (n = 1,900). luminescence at 10 µM. AID 646, 2007; in the data active = luminescence above about 3900
Isoprot counter – isoproterenol response counter-screen activity for D1 modulators | actives 63% (n = 2,200) | AID 647 | calls only at 10 µM | shares compounds with D1 mod | HEK293 D1 CRE-luciferase, isoproterenol EC30 counter-screen;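 active = luminescence in either replicate above plate mean of wells with a partly effective reference agonist dose plus 3 SD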;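 note: isoproterenol raises cAMP through native beta-adrenoceptor Gs so signal bypasses D1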
Hits are given with their value. Rows were chosen to be rich in hits. Some 28% of all compounds tested hit in one or more screens of this group.

How did Nc1ncnc2c1ncn2CCOc1ccccc1 do in these assays?
D1 mod: 4.9; DAT uptake mod: inactive; CYP2C9 act: inactive; CYP2C19 inhib: inactive; CYP2C19 act: inactive; CYP2C9 inhib: inactive; D1 PAM confirm: 6344; D1 no dopamine: inactive; Isoprot counter: inactive

What do the screens show for `COc1ccc(C2CC(c3ccc(Cl)cc3Cl)Nc3nc(N)nn32)cc1` (stereo unspecified)?
D1 mod: 3.1; DAT uptake mod: inactive; CYP2C9 act: inactive; CYP2C19 inhib: inactive; CYP2C19 act: inactive; CYP2C9 inhib: inactive; D1 PAM confirm: 6116; D1 no dopamine: inactive; Isoprot counter: inactive

Results for OC1(c2ccc(Cl)cc2)CCN(Cc2c[nH]c3ccccc23)CC1 ?
DAT uptake mod: inactive

What do the screens show for `CCOC(=O)N1CCN(C(=O)CSCC(=O)Nc2nc(-c3ccc(Cl)s3)cs2)CC1`?
D1 mod: inactive; DAT uptake mod: inactive

What do the screens show for `Cc1ccc(S(=O)(=O)/N=C(\CSC(N)=O)Nc2ccccc2)cc1`?
DAT uptake mod: inactive; CYP2C9 act: inactive; CYP2C19 inhib: inactive; CYP2C19 act: inactive; CYP2C9 inhib: inactive

What do the screens show for `COc1ccc(CN2CCCCC2C(=O)Nc2ccc(OC)c(OC)c2)cc1OC` (stereo unspecified)?
D1 mod: 7.19; DAT uptake mod: inactive; CYP2C9 act: inactive; CYP2C19 inhib: inactive; CYP2C19 act: inactive; CYP2C9 inhib: inactive; D1 PAM confirm: 14900; D1 no dopamine: inactive; Isoprot counter: active

Results for CCOC(=O)CSc1nc2cccnc2n1-c1ccc(F)cc1 ?
D1 mod: 22; DAT uptake mod: inactive; CYP2C9 act: inactive; CYP2C19 inhib: inactive; CYP2C19 act: inactive; CYP2C9 inhib: inactive; D1 PAM confirm: 24340; D1 no dopamine: inactive; Isoprot counter: active

What do the screens show for `CCOc1ccc(S(=O)(=O)Nc2cccc(Cl)c2)cc1`?
D1 mod: inactive; DAT uptake mod: inactive

Results for O=C1CCCCCN1C(=O)c1cccc(C(=O)N2CCCCCC2=O)c1 ?
D1 mod: inactive; DAT uptake mod: inactive; CYP2C9 act: inactive; CYP2C19 inhib: inactive; CYP2C19 act: inactive; CYP2C9 inhib: inactive

How did COc1ccc(N2Cc3cccc(C(=O)NC(C)CCc4ccco4)c3C2=O)cc1 (stereo unspecified) do in these assays?
D1 mod: 3.4; DAT uptake mod: inactive; CYP2C9 act: inactive; CYP2C19 inhib: 85; CYP2C19 act: inactive; CYP2C9 inhib: 92; D1 PAM confirm: 11280; D1 no dopamine: inactive; Isoprot counter: active

How did CCN1C(=O)C(O)(C2COC(C)(C)CC2=O)c2cc(Br)ccc21 (stereo unspecified) do in these assays?
D1 mod: inactive; DAT uptake mod: inactive; CYP2C9 act: inactive; CYP2C19 inhib: inactive; CYP2C19 act: inactive; CYP2C9 inhib: inactive

Results for CCOC(=O)C1CCCN(C(=O)c2cc(Cl)ccc2Cl)C1 (stereo unspecified) ?
D1 mod: 4.2; DAT uptake mod: inactive; CYP2C9 act: inactive; CYP2C19 inhib: 97; CYP2C19 act: inactive; CYP2C9 inhib: 94; D1 PAM confirm: 5420; D1 no dopamine: inactive; Isoprot counter: inactive

Results for O=S(=O)(c1ccccc1)c1cnc(-c2cccnc2)nc1-c1ccccc1 ?
DAT uptake mod: inactive; CYP2C9 act: inactive; CYP2C19 inhib: inactive; CYP2C19 act: inactive; CYP2C9 inhib: inactive

What do the screens show for `CCOCCCNC(=O)c1ccc(Br)cc1`?
DAT uptake mod: inactive; CYP2C9 act: inactive; CYP2C19 inhib: inactive; CYP2C19 act: inactive; CYP2C9 inhib: inactive

How did Cc1cccc(CSC2=NCCN2C(=O)c2ccco2)c1 do in these assays?
D1 mod: 3.77; DAT uptake mod: inactive; CYP2C9 act: inactive; CYP2C19 inhib: inactive; CYP2C19 act: inactive; CYP2C9 inhib: inactive; D1 PAM confirm: 9944; D1 no dopamine: inactive; Isoprot counter: inactive

Results for CCSc1ncc(/C=N/Nc2ccc(Cl)cc2)n1C ?
DAT uptake mod: inactive; CYP2C9 act: inactive; CYP2C19 inhib: inactive; CYP2C19 act: inactive; CYP2C9 inhib: inactive

What do the screens show for `COc1ccc(-c2nc(CSCC(=O)N3CCN(C(=O)c4ccco4)CC3)c(C)o2)cc1OC`?
D1 mod: inactive; DAT uptake mod: inactive; CYP2C9 act: inactive; CYP2C19 inhib: inactive; CYP2C19 act: inactive; CYP2C9 inhib: inactive

What do the screens show for `N#CCSc1nnc(CNc2cccc(Cl)c2)o1`?
D1 mod: 4; DAT uptake mod: inactive; CYP2C9 act: inactive; CYP2C19 inhib: inactive; CYP2C19 act: inactive; CYP2C9 inhib: inactive; D1 PAM confirm: inactive; Isoprot counter: inactive

Results for CCOc1ccc(C(=O)N2CCc3cc(OC)c(OC)cc3C2)cc1OCC ?
D1 mod: 4.62; DAT uptake mod: inactive; CYP2C9 act: inactive; CYP2C19 inhib: inactive; CYP2C19 act: inactive; CYP2C9 inhib: inactive; D1 PAM confirm: 15188; D1 no dopamine: inactive; Isoprot counter: active

How did Cc1cc(C)c(S(=O)(=O)N2CCN(c3nc4c(c(=O)n(C)c(=O)n4C)n3C)CC2)c(C)c1 do in these assays?
D1 mod: inactive; CYP2C9 act: inactive; CYP2C19 inhib: inactive; CYP2C19 act: inactive; CYP2C9 inhib: inactive

How did CCC(=O)Nc1sccc1C(=O)OC do in these assays?
D1 mod: inactive; DAT uptake mod: inactive; CYP2C9 act: inactive; CYP2C19 inhib: inactive; CYP2C19 act: inactive; CYP2C9 inhib: inactive

Results for CCCCCn1c(N(C)Cc2ccccc2)nc2c1c(=O)[nH]c(=O)n2C ?
D1 mod: 14.1; DAT uptake mod: inactive; CYP2C9 act: inactive; CYP2C19 inhib: inactive; CYP2C19 act: inactive; CYP2C9 inhib: inactive; D1 PAM confirm: 21892; D1 no dopamine: inactive; Isoprot counter: active
